JMJD2A Tudor inh: blocks the human JMJD2A Tudor domain. O75164. Potency, µM (series often up to 114 µM), for inactives: at the highest dose activity change, negative = inhibition, most hits filed as inhibitors. hit rate 4.4% among 390,000. AlphaScreen JMJD2A-Tudor / H3K4me3 peptide binding; further: on the % scale 0 is the no-effect control and ±100 the full control effect; nearly all actives have a fitted effect of over 50% in size
12-LOX inh: ALOX12 (human) lipoxygenase inhibition; P18054; purified 12hLO, xylenol orange hydroperoxide absorbance; Potency, µM (highest dose often 108 µM), inactives show at the highest dose activity change, negative = inhibition, hits mostly inhibitors; hit rate 1.1% among 580,000; AID 1671190; further: on the % scale 0 is the no-effect control and ±100 the full control effect
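Purified human 12hLO (150 nM final) in 25 mM Hepes, 0.01% Triton X-100, pH 7.0 was preincubated 15 min at room temperature with compound. Then 40 uM arachidonic acid was added, 30 min. Hydroperoxide was read by Fe-XO absorbance ratio 573/405 nm.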
Sfp PPTase inh: blocks B. subtilis Sfp PPTase activity. Q9F4F7. Biochemical Sfp PPTase activity, qHTS. Potency, µM, for inactives: largest response in the series, negative = inhibition, actives largely listed as inhibitors. hit rate 3.5% among 310,000. AID 1490;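 further: the enzyme is Sfp with the accession as filed and its product quenches rhodamine fluorescence; 0% = enzyme reaction without inhibitor and -100% = no enzyme wells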
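Fluorescence-quenching assay: 15 nM Sfp-PPTase preincubated 15 min at room temperature with compound, then 5 uM rhodamine-CoA and 12.5 uM BHQ-2-labelled YbbR peptide added. Fluorescence (ex 525/em 598 nm) read at start and after 30 min; difference gives rate.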
BAZ2B inh: BAZ2B (human) inhibition; AlphaScreen BAZ2B-H3K14Ac peptide displacement; hit rate 4.4% among 360,000; Q9UIF8; Potency, µM (doses to about 114 µM), for inactives: at the highest dose activity change, negative = inhibition, actives largely listed as inhibitors; further: on the % scale 0 is the no-effect control and ±100 the full control effect; nearly all actives have a fitted effect of over 60% in size
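Multi-concentration screen (max 110 uM) measuring displacement of acetylated histone H3 peptide from BAZ2B by AlphaScreen, using 50 nM protein, 50 nM peptide and 10 ug/mL streptavidin donor plus Ni-chelate acceptor beads.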
G9a inh: G9a (human) methyltransferase inhibition; Potency, µM (top dose mostly 102 µM), for inactives: at the top dose activity, negative = inhibition, hits mostly inhibitors; AID 504332; hit rate 8.8% among 350,000; G9a H3K9 monomethylation, AlphaScreen, 2 h; Q96KQ7; further: on the % scale 0 is the no-effect control and ±100 the full control effect; nearly all actives have a fitted effect of over 75% in size
Target sequence (Q96KQ7 913-1193 limits assumed): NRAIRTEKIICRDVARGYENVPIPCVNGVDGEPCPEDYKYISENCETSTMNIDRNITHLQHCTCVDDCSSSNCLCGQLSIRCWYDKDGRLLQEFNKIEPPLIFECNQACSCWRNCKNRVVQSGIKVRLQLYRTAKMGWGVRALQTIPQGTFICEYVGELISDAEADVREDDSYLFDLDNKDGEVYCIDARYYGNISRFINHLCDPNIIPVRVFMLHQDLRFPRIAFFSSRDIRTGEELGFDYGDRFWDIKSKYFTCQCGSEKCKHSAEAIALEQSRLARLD
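AlphaScreen detection with an anti-monomethyl H3K9 antibody quantified product after a 2 h room-temperature reaction containing 500 nM biotinylated H3K9 peptide, 20 µM SAM and 20 nM enzyme, which had been preincubated 15 min with compound.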
HP1b chromo inh: inhibitors of HP1-beta chromodomain binding to methylated histone tails; Potency, µM (highest dose often 114 µM), without a hit: top-dose activity change, negative = inhibition, usual class: inhibitors; P83916; hit rate 0.56% among 390,000; AID 540317; AlphaScreen HP1-beta / biotin-H3K9me3 peptide binding; further: nearly all actives have a fitted effect of over 70% in size
Target sequence (P83916 whole entry, looked up): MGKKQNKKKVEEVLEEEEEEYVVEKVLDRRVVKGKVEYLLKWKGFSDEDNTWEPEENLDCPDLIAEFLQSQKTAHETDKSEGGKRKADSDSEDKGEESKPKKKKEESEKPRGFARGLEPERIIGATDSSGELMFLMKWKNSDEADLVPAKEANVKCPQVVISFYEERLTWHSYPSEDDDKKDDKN
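Compound inhibition of the preformed complex between 50 nM HP1-beta and 50 nM biotinylated H3K9me3 peptide was read by AlphaScreen. Buffer was PBS pH 7.4 with 0.01% Tween-20. Incubations ran 30 min at room temperature, with 10 ug/mL donor/acceptor beads.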
* hit, by the source's call; u = inconclusive; x = not tested or not shown; ! = not confirmed by another sample; [ ] = another dose, or the depositor's remark. Most compounds without a hit are left out; they make up all but 8.7% or so of the library. The call rests on the fitted dose curve; in most records, active means well fitted curve in the direction sought with a large enough effect; inconclusive means small, poorly fitted or top-dose-only effect, or another doubt; inactive means no such curve, though single readings can be large; an effect the other way counts as inactive or inconclusive. Potency means the concentration at half of the fitted maximal effect.

SMILES	JMJD2A Tudor inh	12-LOX inh	Sfp PPTase inh	BAZ2B inh	G9a inh	HP1b chromo inh
c1ccc(CNCCN2CCNCC2)nc1	u	7.1%	-4.0%	15.8µM*	3.6%	26.1%
Cc1ccc2[nH]c(-c3cccc(F)c3)cc(=O)c2c1	-7.9%	10.0%	-4.0%	5.1%	0.282µM*!	44.5%
C/C=C/Cn1c(Br)nc2c1c(=O)n(C)c(=O)n2C	-8.7%	-23.8%	7.3%	6.6%	-9.6%[12.7 µM]	29.5%
C[C@H](CO)N1C[C@H](C)[C@@H](CN(C)C(=O)Nc2ccc(C(F)(F)F)cc2)Oc2ccc(NC(=O)c3ccncc3)cc2C1=O	-16.8%	u	x	x	x	12.7%
CC(C)Cn1c(-c2csc(C(C)C)c2)n[nH]c1=S	u	39.8µM*	-13.8%	-34.4%	5.01µM*	-10.3%
O=C(CCc1ccccc1)N1CCC[C@H]1c1nc(-c2ccccc2Cl)no1	x	72.5%	x	x	x	x
COc1ccc(NC(=O)CN2CCN(c3nc(-c4cccc(OC)c4)cs3)CC2)cc1	u	39.0%	10.5%	u	10µM*	-20.5%
CCOC(=O)N1CCN(c2cc(=O)n(-c3ccc(Br)cc3)c(=O)[nH]2)CC1	-16.7%	18.3%	5.8%	0.7%	u	-1.5%
COc1ccc(-c2c(C)oc3cc(OC(=O)C(C)C)ccc3c2=O)cc1OC	x	-42.6%	x	x	x	x
COc1ccccc1OCc1cc(C(=O)N(C)CC2Cc3ccccc3O2)n[nH]1 (centres undefined)	x	25.8%	x	x	x	x
CC(=O)Nc1ccc(NC(=O)CC2C(=O)N(C3CCCCC3)c3nc4ccccc4n32)cc1 (centres undefined)	x	3.2%	x	x	x	x
CCSc1ncc(Cl)c(C(=O)Nc2ccc(S(=O)(=O)N3CCC(C)CC3)cc2)n1	-18.8%	-28.7%	x	-17.1%	-34.7%[59 µM]	26.8%
CCOC(=O)C1(Cc2ccc(OC)cc2)CCNCC1	x	12.3%	x	x	x	x
Cn1c(=O)[nH]c(=O)c2c1nc(N1CCN(CC(N)=O)CC1)n2Cc1ccccc1	x	2.1%	x	x	x	x
NC1=NC[C@H](c2ccccc2)N1CCCCC1CCCCC1	-20.7%	u	-3.0%	0.6%	5.3%[59 µM]	29.1%
Cc1cccc(NC2=C/C(=N/S(=O)(=O)c3cccs3)c3ccccc3C2=O)c1	5.62µM*	-10.3%	u	2.51µM*	u	u
CCn1c(SCC(=O)N/N=C/c2ccccc2OCC(=O)O)nnc1-c1ccc(OC)cc1	-17.6%	-56.9%	-1.9%	56.2µM*	-22.6%	-6.9%
O=C1NCCC[C@@H]1NC(=O)[C@@H]1CN(C(=O)c2cccc(F)c2)CCN1C(=O)C1CCNCC1	x	2.7%	x	x	x	x
O=C(c1ccco1)N1CCN(S(=O)(=O)c2ccc(C3CCCCC3)cc2)CC1	-12.9%	-20.6%	8.5%	8.2%	1.7%[12.7 µM]	17.4%
C=CCOc1cccc(CNc2ccc3[nH]c(=O)[nH]c3c2)c1	u	-3.2%	-14.1%	u	20µM*	-25.4%
CCCN(C)C(=O)c1cn2cc(-c3cccc(Cl)c3)n(CC=C(C)C)c(=O)c2n1	x	63.0%	x	x	x	x
COc1ccc(S(=O)(=O)N2CCN(Cc3ccccc3[N+](=O)[O-])CC2)cc1	3.16µM*	u	x	x	x	u
Cc1ccc2[nH]c(=O)c(CNC(C)(C)C)cc2c1	0.4%	3.6%	5.62µM*	-28.0%	u	13.8%
CN1CCN(c2cc(-c3cncc(N)c3)nc(N)n2)CC1	x	34.1%	x	x	x	x
COc1ccc2[nH]c3c(c2c1)CCN1C(=O)C(CC(=O)NCc2ccc(OC)c(OC)c2)C[C@H](C(=O)N2CCOCC2)[C@@]31C (some centres undefined)	-30.2%	-1.1%	x	x	x	31.3%
SMILES	JMJD2A Tudor inh	12-LOX inh	Sfp PPTase inh	BAZ2B inh	G9a inh	HP1b chromo inh
CN1CCC(N(C)S(=O)(=O)c2ccc(NC(=O)COc3ccc(Br)cc3Cl)cc2)CC1	-26.9%	u	x	u	7.1%[0.501 µM]	-6.2%
CO/C([O-])=N/c1c[n+](-c2ccc(C)cc2)no1	-23.0%	u	10.3%	7.0%	20µM*	31.8%
CCOC(=O)N1CCN(C(=O)CNC2CCCCCCC2)CC1	31.6µM*	-19.0%	-22.5%	50.1µM*	31.6µM*	28.5%
COc1ccc(NC(=S)NC(=O)C2CCC2)cc1	-33.0%	-21.3%	-4.5%	-2.0%	x	65.3%
COc1ccc2nc(SCCN(C)C)[nH]c2c1	-21.2%	0.0%	11.3%	50.1µM*	u	u
Cc1cccc(OCC(O)Cn2c(N)nc3c2c(=O)n(C)c(=O)n3C)c1 (centres undefined)	x	4.6%	x	x	x	x
COc1ccc(OCC(=O)NNC(=S)NC(=O)C2CC2)cc1	-17.9%	u	15.7%	-1.4%	20µM*	24.0%
CCCCCCCCCCCCCCCC[N+](C)(C)CCN(Cc1ccc(OC)cc1)c1ncccn1	u	u	14.1µM*	9.3%	-32.9%[59 µM]	-24.8%
O=C(CCS(=O)(=O)c1ccc(Br)cc1)NCc1cccs1	35.5µM*	-8.0%	1.6%	50.1µM*	u	50.1µM*
CCOC(=O)Nc1cccnc1Sc1ccc(Cl)cc1	1.4%	0.0%	x	x	x	1.6%
COc1ccc(NC(C)=O)cc1NC(=O)CNC(c1ccc(F)cc1)c1cccs1 (centres undefined)	x	-4.8%	x	x	x	x
Cc1cc(=O)[nH]c(N/N=C/CCc2ccccc2)n1	-19.4%	u	u	5.6%	-22.9%	24.3%
COc1ccc(C)cc1-n1c(-c2ccncc2)n[nH]c1=S	20µM*	-9.0%	-5.0%	0.5%	u	40.9%
COc1cccc(-n2ccnc2SCC(=O)Nc2cc(OC)ccc2OC)c1	89.1µM*	0.0%	-4.2%	28.2µM*	u	44.7µM*
Cc1noc(C2CC3(CCN(C(=O)CCc4c[nH]c5ccccc45)CC3)CN2C)n1 (centres undefined)	x	-0.8%	x	x	x	x
CCC(=O)N1CCc2sc(C(=O)NCc3ccc4c(c3)OCO4)cc2C1	x	-0.9%	x	x	x	x
C=CCc1cc(/C=C2/NC(=O)NC2=O)cc(OCC)c1OCc1ccc(C(=O)O)cc1	x	-10.8%	x	x	x	x
CCOC(=O)c1cc(NC(=O)C(C)CC)cc(C(=O)OCC)c1 (centres undefined)	x	16.7%	x	x	x	x
O=C1NC(=Nc2ccccc2Cl)S/C1=C\c1cccc([N+](=O)[O-])c1	u	u	-7.5%	50.1µM*	u	31.6%
COc1c(O)c(O)cc2c1oc1c3cc(C)ccc3oc(=O)c21	x	x	79.4µM*	x	x	x
CCCCn1c(=O)n(CC(=O)Nc2ccc3c(c2)CCC3)c(=O)c2c1ncn2Cc1ccco1	x	-27.7%	x	x	x	x
CCOc1ccc(NC(=O)CN(C)C(=O)c2ccc3[nH]c4c(c3c2)CC(C)CC4)cc1OCC (centres undefined)	u	x	x	u	35.5µM*	u
CN(C)C1(CN=Cc2cc(Cl)cc([N+](=O)[O-])c2O)CCCCC1	39.8µM*	17.8µM*	11.6%	44.7µM*	u	u

Screening data (PubChem)
